Screens as filed in PubChem.
Cycloheximide cs – counter-screen hit for Shiga toxin inhibitors, cycloheximide; cell reporter, cycloheximide protein synthesis inhibition counterscreen; max response, %; 300,000 tested, 12% active; in the data active = max response mostly above about 13%, no sharp cut-off; inactive = mostly below about 14%; also: read at 38.3 µM for the half of the compounds with a filed dose; 0% is about no effect
Pf growth 48h – inhibits P. falciparum growth in the first generation, 48 h | P. falciparum luciferase growth in erythrocytes, 48 h | Potency, µM (highest dose often 28.7 µM), without a hit: top-dose activity change, negative = inhibition, hits mostly inhibitors | 310,000 tested, 5.9% active | AID 504832; also: potency is read from the fitted curve at half-maximal effect; % is scaled to controls: 0 for no effect and ±100 for the full control effect
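Luminescence readout; reporter = integrated firefly luciferase in P. falciparum. RBC culture at 2% hematocrit, 0.1% parasitemia final, 37 C/5% CO2; decreased signal taken as growth inhibition.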
Shiga toxin inh – Shiga toxin inhibition; inhibition, % at 38.7 µM; 290,000 tested, 9.2% active; AID 2315; Vero cells, Shiga toxin protein synthesis inhibition reporter; in the data active = inhibition mostly above about 28%, no sharp cut-off; inactive = mostly below about 43%; also: 0% is about no effect
Pf growth 96h – P. falciparum growth inhibition at 96 hour, primary screen for plastid delayed-death inhibitors; P. falciparum luciferase reporter growth, 96 h; Potency, µM (titrated, usually from 28.7 µM), inactives show at the top dose activity change, negative = inhibition, actives largely listed as inhibitors; 320,000 tested, 6.9% active; AID 504834; also: potency is read from the fitted curve at half-maximal effect; % is scaled to controls: 0 for no effect and ±100 for the full control effect
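Plates of compound plus infected erythrocytes (2% hematocrit, 0.05% parasitemia final) incubate 96 hours, 37 C, 5% CO2. Detection reagent added; reduced luminescence from the parasites' luciferase reporter flags inhibition.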
NS1 function inh – inhibitors of influenza NS1 protein function; 270,000 tested, 0.4% active; Potency, µM (highest dose often 46.1 µM), inactives show at the highest dose activity, positive = more growth; AID 2326; calls by dose curve; also: potency is read from the fitted curve at half-maximal effect; actives are rising curves; nearly all actives have a fitted effect of over 50% in size
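In this qHTS, NS1 from influenza A is expressed in budding yeast, where it slows growth. Cells are switched from glucose to 2% galactose medium (pH 6.0, -URA), treated with compound, and growth recovery is read at OD600.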
SARS PLP yeast – SARS-CoV PLP inhibition in yeast | Potency, µM (top dose mostly 32.9 µM), for the others: at the top dose activity, positive = growth rescue, usual class: activators | 330,000 tested, 0.19% active | S. cerevisiae expressing SARS-CoV PLpro, growth rescue; calls by dose curve; also: potency is read from the fitted curve at half-maximal effect; 0% is about no effect; nearly all actives have a fitted effect of over 55% in size
* marks the source's active call; other numbers are inactive results. Sampled rows, rich in hits. Any-hit rate of the full collection: about 21%. Unless noted, calls follow the shape of the dose curve; as a rule, active = well fitted inhibition curve with a large enough effect; inconclusive = small, poorly fitted or top-dose-only effect, or another doubt; inactive = no such curve, though single readings can be large or run the other way.

Cc1ccc(NC(=O)CC2SCCNC2=O)cc1[N+](=O)[O-] (stereo not given) was read as Cycloheximide cs 16*, Pf growth 48h 6%, Shiga toxin inh 12, Pf growth 96h 39%, NS1 function inh 3% and SARS PLP yeast 0%.
`Cc1ccc(Nc2nc(N)nc(CSc3nnc(-c4ccncc4)o3)n2)cc1` gave Cycloheximide cs 14*, Pf growth 48h 15%, Shiga toxin inh 48*, NS1 function inh inconclusive and SARS PLP yeast -2%.
For COCCNCC1C(Oc2ccc(Cl)cc2)C(=O)N1c1ccccc1C (stereo not given) the results were Cycloheximide cs -6, Pf growth 48h inconclusive, Shiga toxin inh -10, Pf growth 96h 188% and SARS PLP yeast 4%.
Screening N#Cc1cc2c(nc1SCC(=O)Nc1nccs1)CCCCC2 returned Cycloheximide cs 49*, Pf growth 48h -14%, Shiga toxin inh 94*, Pf growth 96h 9%, NS1 function inh 11% and SARS PLP yeast inconclusive.
`Nc1nnc(SCCCOc2ccc(F)cc2)s1` gave Cycloheximide cs -2, Pf growth 48h -18%, Shiga toxin inh -23, Pf growth 96h inconclusive, NS1 function inh 6% and SARS PLP yeast 0%.
`COc1cccc(C2CC(c3ccc(F)cc3)Nc3nc(N)nn32)c1` (stereo not given) gave Cycloheximide cs 0, Pf growth 48h 0%, Shiga toxin inh 8, Pf growth 96h 1%, NS1 function inh 7% and SARS PLP yeast 1%.
Cc1ccc(NC(=O)c2cnc3ccccc3n2)cc1C was read as Cycloheximide cs 51*, Pf growth 48h 290%, Shiga toxin inh 67*, Pf growth 96h inactive, NS1 function inh -5% and SARS PLP yeast 0%.
Screening NC(=O)C1CCN(c2nc(-c3ccc(C(F)(F)F)cc3)cs2)CC1 returned Pf growth 48h inconclusive and Pf growth 96h 26%.
For COCCNC(=S)N(CCc1c(C)[nH]c2ccc(OC)cc12)Cc1ccco1 the results were Cycloheximide cs -3, Pf growth 48h 9.3µM*, Shiga toxin inh 13, Pf growth 96h 245%, NS1 function inh -1% and SARS PLP yeast 1%.
Screening COC(=O)C(C)NC(=O)C1CCCN1C(=O)CNC(=O)OCc1ccccc1 (stereo not given) returned Cycloheximide cs 4, Pf growth 48h 0%, Shiga toxin inh 15, Pf growth 96h -14%, NS1 function inh 4% and SARS PLP yeast 15%.
COc1cc(/C=N/NC(=O)/C(=C\c2ccc3c(c2)OCO3)NC(=O)c2ccccc2)ccc1O was read as Cycloheximide cs -1, Pf growth 48h 1%, Shiga toxin inh 8, Pf growth 96h inconclusive, NS1 function inh -15% and SARS PLP yeast -15%.
CC(=O)Nc1ccc(/C(C)=N\NC(=O)c2ccc(-c3ccccc3)cc2)cc1 was read as Cycloheximide cs 12, Pf growth 48h 0.66µM*, Shiga toxin inh 7, Pf growth 96h inconclusive, NS1 function inh 18% and SARS PLP yeast -1%.
`COc1ccc(C2c3ccc4ccccc4c3Oc3ncn(CCN4CCOCC4)c(=N)c32)cc1` (stereo not given) gave Cycloheximide cs -8, Pf growth 48h 12µM*, Shiga toxin inh -20, Pf growth 96h 6.6µM*, NS1 function inh 2% and SARS PLP yeast -29%.
O=C1C2ON(c3ccccc3)C(c3ccncc3)C2C(=O)N1c1ccccc1 (stereo not given) was read as Cycloheximide cs -3, Pf growth 48h 11%, Shiga toxin inh -5, NS1 function inh 6% and SARS PLP yeast 0%.
Screening CCCCC(=O)NC(=S)NNC(=O)CC#N returned Cycloheximide cs -2, Pf growth 48h -3%, Shiga toxin inh 34, NS1 function inh -4% and SARS PLP yeast 1%.
Screening CCCCOc1ccc(NC2=NC3(CCCCC3)N=C(N)N2)cc1 returned Cycloheximide cs 5, Pf growth 48h 0.66µM*, Shiga toxin inh -12, Pf growth 96h 8%, NS1 function inh -2% and SARS PLP yeast 3%.
Screening CC(C)COc1ccc(C(=O)Nc2ccc(NC(=O)c3ccco3)c(Cl)c2)cc1 returned Cycloheximide cs 13, Shiga toxin inh 6, Pf growth 96h 394%, NS1 function inh 3% and SARS PLP yeast -2%.
`CCCCCCSc1cc(-c2nc3cnccn3c2NCc2ccccc2)ccc1OC` gave Pf growth 48h 7.4µM*, Pf growth 96h 5.9µM* and SARS PLP yeast 3%.
CC(=O)NNc1cccc(Cl)n1 was read as Cycloheximide cs 6, Pf growth 48h 16%, Shiga toxin inh 6, Pf growth 96h 0%, NS1 function inh inconclusive and SARS PLP yeast 3%.
